Compounds without any hit were thinned out: in the full panel of roughly 83,000, 20% have a hit.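 48-hour exposure, single concentration, 96-well plates; percent growth endpoint where 0 means no net growth. Active: below 10.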 Activity calls are given as the source filed them.
tested on: HL-60(TB) leukemia; assay: NCI-60 one-dose screen, 48 h (100 = growth as untreated, 0 = no growth, -100 = all killed); details: 10 µM unless noted

**Q.** With `COc1ccc(C2NC(=O)C(C#N)c3c2sc2c(F)cccc32)c(OC)c1` (configuration not stated) as the molecule, how does the growth read?
**A.** The growth was 56.9% (inactive).

**Q.** Which growth does the source give for `CCOc1cc(/C=C/C(=O)CC(=O)/C=C/c2ccc(OC(=O)CNCCN(CC)CC)c(OCC)c2)ccc1OC(=O)CNCCN(CC)CC` here?
**A.** The growth was -30.5% (active).

**Q.** How did the growth turn out when `Cc1cccc(-[n+]2noc(N)n2)c1` was run?
**A.** The growth was 30.8% (inactive).

**Q.** Which growth does the source give for `COC(=O)c1cnc2c(c1)Oc1ccccc1-c1ccnn1-2` here?
**A.** The growth was 98.3% (inactive).

**Q.** `Nc1ccc(-c2ccncc2)cc1NC(=O)N1CCCC1` was tested. Which growth did it give?
**A.** The growth was 120% (inactive).

**Q.** `CCCCCCCCCCCCCCCCC(=O)O` was tested. Which growth did it give?
**A.** Its growth is 101% (inactive).

**Q.** Which growth does the source give for `O=C1C=C(Nc2cccc(Br)c2)c2ccccc2C1=O` here?
**A.** The growth was 71.8% (inactive).

**Q.** `COc1cc2c(c(OC)c1OC)CCC(c1cccc(C(=O)Nc3ccccc3Br)c1)O2` (configuration not stated) was tested. Which growth did it give?
**A.** The growth was 79.3% (inactive).

**Q.** For `CCOC(=O)C(C(=O)OCC)C(c1ccccc1)N1CCN(c2ccccc2)CC1` (configuration not stated), which growth is on record?
**A.** Its growth is 97.7% (inactive).

**Q.** With `COc1ccc(Cn2cc3c(c2)-c2oncc2CC3)cc1OC` as the molecule, how does the growth read?
**A.** The growth was 2.83% (active).

**Q.** `C=CCn1c(SCC(=O)Nc2ccc(C(=O)/C=C/c3cc(OC)c(OC)c(OC)c3)cc2)nnc1-c1cc(-c2ccc(S(N)(=O)=O)cc2)nc2ccccc12` was tested. Which growth did it give?
**A.** The growth was 57.5% (inactive).

**Q.** How did the growth turn out when `COc1ccc(C(=O)COc2ccc(/C=C3\Oc4ccc(Cl)cc4C3=O)cc2)cc1` was run?
**A.** Its growth is 16.5% (inactive).

**Q.** For `N=C(N)c1ccc(-c2ccc(-c3ccc(Cl)cc3Cl)s2)cc1`, which growth is on record?
**A.** The growth was -45.1% (active).

**Q.** For `Cn1c(=O)c2c(ncn2CC(=O)Nc2ccc(S(N)(=O)=O)cc2)n(C)c1=O`, which growth is on record?
**A.** Its growth is 94.2% (inactive).

**Q.** `COc1ccc(-c2nsc3c2NC(=O)CC3c2cccc(OC)c2)cc1` (configuration not stated) was tested. Which growth did it give?
**A.** The growth was 6.13% (active).

**Q.** `C=C1C(=O)O[C@H]2[C@H]1CC/C(COC(=O)NCCCCNC(=O)OC/C1=C/CC[C@@]3(C)O[C@H]3[C@H]3OC(=O)C(=C)[C@@H]3CC1)=C\CC[C@@]1(C)O[C@@H]21` was tested. Which growth did it give?
**A.** The growth was -50.7% (active).

**Q.** How did the growth turn out when `O=C(/C=C/c1cccc([N+](=O)[O-])c1)c1ccc(Nc2nc(Nc3ccc(F)cc3)nc(Nc3ccc(Cl)cc3)n2)cc1` was run?
**A.** The growth was -42.1% (active).

**Q.** Which growth does the source give for `COc1cc(/C=C2\CCCC3=C2N=C2SC(C)=CN2C3c2cc(OC)c(OC)c(OC)c2)cc(OC)c1OC` (configuration not stated) here?
**A.** Its growth is -11.9% (active).

**Q.** How did the growth turn out when `CC(C)(C)n1cc(-c2ccnc(NCCNS(=O)(=O)c3ccc(F)cc3)c2)c(-c2cccc(O)c2)n1` was run?
**A.** Its growth is 46.6% (inactive).

**Q.** Which growth does the source give for `Nc1nc2c(c(=O)[nH]1)C1(C(=O)Nc3ccccc31)c1c(nc(N)[nH]c1=O)N2` here?
**A.** The growth was 108% (inactive).

**Q.** For `CCCCCCCCCCCCCCCCCc1nccn1CCO`, which growth is on record?
**A.** The growth was 64.4% (inactive).

**Q.** With `COc1ccccc1C1=C(Br)C(=O)c2nc(C)ccc2C1=O` as the molecule, how does the growth read?
**A.** The growth was 44.4% (inactive).

**Q.** How did the growth turn out when `CN(C)C(=O)OCc1nc2c(N3CCOCC3)nc(-c3ccccc3)nc2n1C` was run?
**A.** The growth was -29.2% (active).

**Q.** How did the growth turn out when `CC(C)c1ccc(C(=O)Nc2nc3ccc(O)cc3s2)cc1` was run?
**A.** Its growth is 14.4% (inactive).

**Q.** With `COC(=O)/C=C1/SC(=Nc2ccc(C(F)(F)F)cc2)N(CCc2c[nH]c3ccc(O)cc23)C1=O` as the molecule, how does the growth read?
**A.** Its growth is -33.1% (active).

**Q.** With `CC(C)[C@@H]1NC(=O)[C@]2(C)CSC(=N2)c2ccnc(c2)CNC(=O)C[C@@H](/C=C/CCS)OC1=O` as the molecule, how does the growth read?
**A.** Its growth is 9.07% (active).

**Q.** Which growth does the source give for `O=C1NC(=O)C(c2ccccc2)(c2ccccc2)N1Cc1cn(-c2c3ccccc3nc3ccccc23)nn1` here?
**A.** Its growth is 73.3% (inactive).

**Q.** With `C#CC[C@@H]1C[C@]2(C)[C@H]3CC=C4[C@H]5[C@@H](C)[C@H](C)CC[C@]5(C(=O)NCCCN5CCN(CCCN)CC5)CC[C@@]4(C)[C@]3(C)CC[C@H]2C(C)(C)[C@H]1OC(C)=O` as the molecule, how does the growth read?
**A.** Its growth is -55.9% (active).

**Q.** `O=S(=O)(Nc1ccc(Br)c(Cl)c1)c1ccc(-c2cnc(C3CC3)o2)cc1` was tested. Which growth did it give?
**A.** The growth was -4.27% (active).

**Q.** With `CCOC(=O)/C=C1\S/C(=N\Nc2cc(=O)[nH]c3ccccc23)N(c2ccccc2)C1=O` as the molecule, how does the growth read?
**A.** The growth was 99.1% (inactive).

**Q.** Which growth does the source give for `COc1ccccc1CNCCCN1C(=O)c2ccc3c4c(ccc(c24)C1=O)C(=O)N(CCCNCCCCNCCCN)C3=O` here?
**A.** Its growth is -54.4% (active).

**Q.** `N=c1sc(Cc2ccc(Cl)cc2)cn1CC(=O)c1ccc(F)cc1` was tested. Which growth did it give?
**A.** The growth was 94.8% (inactive).

**Q.** Which growth does the source give for `CN(C)c1ccc2c(c1)/C(=N/O)c1ccccc1-2` here?
**A.** The growth was 87.3% (inactive).

**Q.** For `CC1(c2ccccc2Cl)NC(=O)NC1=O` (configuration not stated), which growth is on record?
**A.** The growth was 87.8% (inactive).

**Q.** `O=C(c1ccccc1)C1(Br)CCCCC1` was tested. Which growth did it give?
**A.** Its growth is 106% (inactive).

**Q.** Which growth does the source give for `COc1ccc(/C=C/c2nc(Nc3cccc(NC(C)=O)c3)c3ccccc3n2)cc1` here?
**A.** The growth was 78.5% (inactive).

**Q.** With `Cc1ccc(S(=O)(=O)NNC(=O)/C(=C\c2ccc(Cl)cc2)c2nc3ccccc3s2)cc1` as the molecule, how does the growth read?
**A.** The growth was 89.7% (inactive).

Reference: PubChem BioAssay (NCI)
